Bioassay records (PubChem)
GPR151 activ – activates the human receptor GPR151; Q8TDV0; PathHunter beta-arrestin GPR151 cells, luminescence; activation, % at 11.2 µM; actives 1% (n = 650,000); in the data active = activation above about 4.9%;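 also: 0% = median of compound wells and 100% = cells with positive control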
TEAD-YAP block – TEAD-YAP interaction inhibition; HEK-TIYL cells, TEAD-Gal4/YAP UAS-luciferase luminescence; inhibition, % at 9.12 µM; actives 1.4% (n = 640,000); AID 1259422; in the data active = inhibition above about 32%;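 also: 0% = median of test compound wells and 100% = reference inhibitor wells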
MITF inh – blocks human microphthalmia-associated transcription factor | O75030 | inhibition, % at 2.6 µM | AlphaScreen MITF homodimerization, bead proximity signal | AID 1259374 | actives 0.91% (n = 650,000); in the data active = inhibition above about 50%;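 also: 0% = vehicle wells with protein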
Target sequence (O75030 whole entry, looked up): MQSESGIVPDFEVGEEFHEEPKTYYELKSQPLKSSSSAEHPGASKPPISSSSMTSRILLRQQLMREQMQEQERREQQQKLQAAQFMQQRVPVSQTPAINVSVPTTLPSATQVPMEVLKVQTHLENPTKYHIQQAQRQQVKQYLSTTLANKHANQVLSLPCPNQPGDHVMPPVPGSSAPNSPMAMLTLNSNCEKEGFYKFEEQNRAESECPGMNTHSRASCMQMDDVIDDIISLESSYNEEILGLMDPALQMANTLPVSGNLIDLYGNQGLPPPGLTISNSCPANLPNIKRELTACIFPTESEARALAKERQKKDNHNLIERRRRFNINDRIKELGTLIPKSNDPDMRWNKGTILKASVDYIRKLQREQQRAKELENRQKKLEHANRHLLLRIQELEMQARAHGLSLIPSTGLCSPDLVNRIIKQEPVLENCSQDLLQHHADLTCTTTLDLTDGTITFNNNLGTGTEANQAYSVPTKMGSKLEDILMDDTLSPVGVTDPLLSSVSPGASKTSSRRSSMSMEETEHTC
FBW7 activator – activators of human E3 ligase FBW7 | Q969H0 | AlphaScreen FBW7–phospho-cyclin E peptide binding, activator screen | normalized activity (activation), % at 26.1 µM | actives 0.13% (n = 650,000); in the data active = normalized activity above about 1.9%;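 also: purified mutant Fbw7 with reduced substrate affinity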
The depositor's hits bear a star; . = no result shown. Rows were chosen to be rich in hits. Some 3.5% of all compounds tested hit in one or more screens of this group.

SMILES	GPR151 activ	TEAD-YAP block	MITF inh	FBW7 activator
CCC(C)NC(=O)c1ccc(C)cc1C (configuration not stated)	-1	-2	-6	0
Cc1ccc(C)c2[nH]c(=O)c(CN(CCCO)S(=O)(=O)c3ccc(F)cc3)cc12	-1	0	-1	0
Cc1ccccc1C(=O)Nc1ccc(OC(=O)c2ccccc2C)cc1	3	64*	-4	0
c1cn(-c2ccc(Nc3nc(NCCN4CCOCC4)c4ncn(C5CCCCC5)c4n3)cc2)cn1	0	47*	8	0
Cc1cc(NC(=O)c2ccc(Br)cc2)c(C)cc1O	2	24	-9	0
C=CCNCCOc1cc(C(C)C)ccc1C	-1	-6	3	0
COc1ccc(O[C@H]2C=C[C@@H](c3ccccc3)O[C@@H]2COC(=O)CC/C(C)=N/O[C@@H](C)CN2CCCCc3nc(C)c(C)cc32)cc1	1	.	2	0
O=C(NCCN1CCCCC1)c1cccc(CN(C(=O)c2nc3ccc(-c4cn[nH]c4)cc3s2)C2CC2)c1	-1	4	32	1
Nc1ncnc(N2CCCCCC2)c1[N+](=O)[O-]	1	49*	6	0
Cc1ccc(NC(=O)Cn2ncc3c2-c2cc(C)ccc2OC3)nc1	-2	35*	11	0
O=C(O)c1ccccc1Nc1cccc(OCc2ccc3ccccc3n2)c1	0	46*	12	0
NC(=O)CSc1nc2ncnc(N)c2[nH]1	1	-4	18	0
Cc1cc(C(=O)COc2ncnc3sccc23)c(C)n1Cc1cccs1	-1	33*	-19	0
O=C(NCCc1ccccc1)N1CCC(c2nnc(C3CC3)s2)CC1	2	-11	-7	2.6*
CC(=O)N(C)c1nnc(-c2ccc(C)nc2)s1	1	1	-8	0
CC(C)c1cc(C(=O)NCc2ccco2)nn1-c1nc2ccccc2s1	1	78*	-2	0
COc1ccc(CN(CC2CCCO2)C(=O)c2cc3ccccc3oc2=O)cc1OC (configuration not stated)	1	9	4	0
COc1cc(NS(=O)(=O)c2ccc(Cl)cc2)c(OC)cc1Br	0	34*	21	0
CCc1ccc(-n2c(C)cn3c4c(=O)n(CC)c(=O)n(C)c4nc23)cc1	2	8	-13	0
Cc1ccc(S(=O)(=O)c2c(O)cc(C)c(NS(=O)(=O)c3ccc(Br)cc3)c2C)cc1	-1	1	63*	0
Cc1ccc(Br)c(NS(=O)(=O)c2cccc(C(=O)O)c2)c1	0	3	9	1
Nc1ccc2oc(-c3cccc4c(Br)cccc34)nc2c1	4	65*	4	0
COc1ccc(NC(=O)c2cccc3ccccc23)cc1	-1	-4	-3	0
Cc1[nH]c2c(NS(=O)(=O)c3ccc4oc(=O)ccc4c3)cccc2c1C	0	-4	3	0
O=C(Nc1nc2ccccc2[nH]1)c1cccc(Br)c1	-2	-27	8	0
SMILES	GPR151 activ	TEAD-YAP block	MITF inh	FBW7 activator
CCOC(=O)C1=C(C)NC(=S)NC1c1ccccc1OCC(=O)Nc1ccc(C)cc1 (configuration not stated)	1	36*	2	0
COc1ccc(CC(=O)N2CCC3(CC2)OCc2cccc(OC)c2O3)cc1OC	1	65*	8	0
COc1ccc(NC(=O)c2cc3nc(-c4ccc(Cl)cc4)cc(C(F)(F)F)n3n2)cc1Cl	-1	6	24	0
Cc1cccnc1NC(c1ccc([N+](=O)[O-])cc1)c1ccc2cccnc2c1O (configuration not stated)	-1	70*	48	-2
COc1cccc(C(=O)Nc2ccc(Oc3ccc4c(c3)C(=O)NC4=O)cc2)c1	-1	51*	7	0
COc1ccc(OC)c(/C=C2\C(=O)ON=C2c2ccccc2)c1	0	-8	77*	0
N#CC1=C(SCC(=O)Nc2ccccc2[N+](=O)[O-])NC(=O)CC1c1ccccc1F (configuration not stated)	1	34*	28	1
Cc1nnc(SCC(=O)N2CCCC2)s1	-2	-2	2	0
COc1ccccc1-c1cnc2c(NC3CCC(O)CC3)nccn12 (configuration not stated)	0	50*	14	0
N#C/C(=C\c1cn(CC(=O)N2CCOCC2)c2ccccc12)C(=O)Nc1ccc(Cl)cc1	-1	6	0	0
COc1cc(/C=C2\C(=O)Nc3ccc(C)cc32)cc(OC)c1OC	1	-1	16	0
CCCCc1ccc(NC(=O)C2c3ccccc3Oc3ccccc32)cc1	-1	-2	10	0
Cc1ccc2nc(-c3ccncc3)c(NC(C)(C)C)n2c1	-1	-9	-8	0
Cc1cc(-c2ccc(S(=O)(=O)N3c4ccccc4CC3C)cc2)on1 (configuration not stated)	0	61*	3	0
Nc1ccccc1SC1=CS(=O)(=O)c2ccccc21	0	-5	6	0
CCC(C)C(NC(=O)C(C)NC(=O)CNC(=O)OCc1ccccc1)C(N)=O (configuration not stated)	1	0	18	0
O=C1N/C(=C\c2ccc(N3CCCC3)c(F)c2)C(=O)N1Cc1ccc(F)cc1	-1	-1	6	0
COc1ccc(Nc2c(-c3ccccc3)c(=O)c2=O)cc1Cl	1	55*	99*	0
Clc1ccc(C2=NN3C(C2)c2ccccc2OC3c2ccccc2)cc1 (configuration not stated)	0	-48	3	0
COC(=O)C1=CN(C2CCCC2)C=C(C(=O)OC)C1c1ccc(F)cc1	-1	7	13	3.1*
COC(=O)c1ccccc1Oc1ccc(NS(C)(=O)=O)cc1	-2	3	8	0
Cc1ccccc1-n1c(O)c(/C=C2\C=CC=N2)c(=O)[nH]c1=O	-2	57*	9	0
O=C1c2ccccc2C(=O)N1CCCN1CCC(c2nc(-c3cccnc3)no2)CC1	0	1	1	0
CCN(CC)c1ccc2cc(N3C(=O)CCC3=O)c(=O)oc2c1	1	62*	8	0
CCOc1cc(/C=C(\C#N)C(=O)Nc2ccc([N+](=O)[O-])cc2Cl)ccc1OC(C)=O	1	12	5	0
SMILES	GPR151 activ	TEAD-YAP block	MITF inh	FBW7 activator
NC1CCN(Cc2cccc(F)c2)CC1	0	-2	-13	0
COc1ccc(CCC(=O)N2CCC[C@@H]3CN(Cc4cccs4)CC[C@H]32)cc1OC	2	10	8	0
CC(=O)NC(=S)Nc1ccc(NC(=O)c2ccc(Br)o2)cc1	-1	-16	13	0
Nc1ncnc(N2CCCc3ccccc32)c1[N+](=O)[O-]	0	7	3	0
CCCS(=O)(=O)n1nc(-c2ccc(OCC)cc2)cc1N	1	-23	8	0
O=S(=O)(c1cccs1)N1CCN(c2cc(N3CCOCC3)ncn2)CC1	0	1	2	0
COc1cccc(/C=N/Nc2ncnc(N)c2[N+](=O)[O-])c1OC	-6	46*	18	0
COc1ccc(NC(=O)CSc2nc3ccc(NC(=O)c4cccc5ccccc45)cc3s2)c([N+](=O)[O-])c1	-1	15	-4	0
